IDE act = IDE (human) activation, cell-based | 340,000 compounds, 0.073% hits | HEK cells, FAbeta-B cleavage, fluorescence polarization; 0% vehicle, 100% cell-free pure enzyme wells | activation, % at 5.96 µM;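 active means activation above the mean of all tested compounds plus 3 SD, set per screening campaign, cut at about 17% in these data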
CHT PAM = human CHT allosteric activation | B-score at 10 µM | 310,000 compounds, 0.49% hits | CHT-expressing cells, membrane potential dye, choline EC20; hits give high values; LV-AA mutant CHT in HEK293 cells | AID 488977 | Q9GZV3;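 active means initial fluorescence not abnormally high and integrated response B-score, plate-corrected, over 3 SD above library mean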
TMEM16A inh = mouse TMEM16A channel inhibition, primary screen | Q8BHY3 | HEK293 TMEM16A/YFP iodide influx fluorescence, ionomycin | normalized B-score (activity score, 25-100; higher = stronger inhibition) at 10 µM | 310,000 compounds, 1.2% hits;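 active means ratio plate-corrected score three or more library SD toward inhibition, starting fluorescence score within five deviations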;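 further: score derived from kinetic fluorescence span divided by baseline fluorescence per well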
CHT block = inhibits the human high affinity choline transporter; Q9GZV3; CHT-expressing cells, membrane potential dye, choline response; hits give low values; B-score at 10 µM; 310,000 compounds, 0.86% hits;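 active means B-score over 3 SD under the library average, and starting fluorescence ratio not unusually high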;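 further: choline stimulus applied at its EC90 after an EC20 pre-addition; B-score computed on integrated fluorescence ratio after choline addition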
IDE inh = inhibits human insulin-degrading enzyme in HEK cells | 320,000 compounds, 0.41% hits | FAbetaB cleavage, fluorescence polarization | inhibition, % at 5.59 µM | AID 434962 | P14735;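 active means percent inhibition above the average of all tested compounds plus 3 SD, set per screening campaign, cut at about 16% in these data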;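 further: IDE supplied by intact live HEK cells; FP after avidin binding of uncleaved biotin substrate so inhibition keeps polarization high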
ANO1 activ = mouse TMEM16A channel activation, primary screen | B-score at 10 µM | HEK293 TMEM16A/YFP-H148Q/I152L, iodide quench fluorescence; hits give low values | 340,000 compounds, 0.3% hits;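 active means fluorescence-ratio B-score plate-corrected deviation score at least 3 library SD below zero, with starting fluorescence score within 5 deviations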;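 further: channel opened by trigger with iodide after compound preincubation; score built on the fluorescence ratio of max minus min over baseline; more negative score means more quench and so TMEM16A activation or potentiation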
CHT inh conf = human CHT inhibition, confirmatory screen; shares compounds with CHT block; AID 493221; 2,400 compounds, 70% hits; CHT activity remaining % of control (hits give low values), % at 10 µM; CHT-expressing cells, choline membrane potential dye; LV-to-AA substituted CHT, HEK293 cells;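 active means choline transporter activity left, mean of duplicates at 10 µM, below buffer-only control mean minus 3 SD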;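 further: depolarization triggered by choline at its EC90 following an EC20 pre-addition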
HEK293 CHT ctr = activity in parental HEK293 cells lacking CHT; 2,400 compounds, 4% hits; membrane potential ratio readout (active if shifted either direction beyond buffer ±3SD; no single direction) at 10 µM; membrane potential dye, choline response; active = decrease or increase beyond buffer ±3SD; AID 493222; shares compounds with CHT block;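 further: parental cells lack the transporter so any hit is non-specific; ratio is peak minus trough fluorescence over baseline after EC90 choline challenge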
Numbers stand for hits; n = inactive; x = not tested or not shown. Only some compounds are listed: those with a hit (about 2.7% of all), similar ones and a draw of the others.

SMILES	IDE act	CHT PAM	TMEM16A inh	CHT block	IDE inh	ANO1 activ	CHT inh conf	HEK293 CHT ctr
COc1ccc(C(=O)Nc2ncccc2C)cc1S(=O)(=O)N1CCOCC1	n	n	n	n	n	n	x	x
COc1cccc(NC(=O)CN(C)C(=O)c2ccc(Cl)c(S(=O)(=O)N3CCCCCC3)c2)c1	n	x	x	x	x	n	x	x
CC(NC(=O)/C(C#N)=C/c1ccc([N+](=O)[O-])o1)c1ccccc1 (configuration not stated)	n	n	n	-5.3	n	n	62%	n
Cn1c(/C=C/N(Cc2ccccc2)c2ccccc2)c([N+](=O)[O-])c(=O)n(C)c1=O	n	n	n	-8.36	n	n	49.5%	n
CC(Sc1ncnc2sccc12)C(=O)Nc1ccc(S(=O)(=O)N2CCOCC2)cc1 (configuration not stated)	n	x	x	x	x	n	x	x
O=C(NCCCN1CCOCC1)c1ccc(Cl)c(S(=O)(=O)N2CCCCCC2)c1	n	n	n	-8.3	n	n	37%	n
O=C(COC(=O)CCC(=O)c1ccc(F)cc1)NC1CCCCC1	n	x	x	x	n	n	x	x
CCOC(=O)c1ccc(NC(=S)NNC(=O)C2(C)CC2(Cl)Cl)cc1 (configuration not stated)	n	n	n	-6.7	n	n	n	n
O=C(NC1CCCCCC1)C1c2ccccc2C(=O)N1Cc1ccco1 (configuration not stated)	n	n	n	-5.66	n	n	n	-8.35
CC1=NN(C(=O)CSCc2ccccc2)C(O)(c2ccc(Cl)cc2)C1 (configuration not stated)	n	n	n	-6.51	n	n	n	n
Cc1ccc(NC(=O)CSc2nnnn2C)cc1S(=O)(=O)N(C)C	n	n	n	n	n	n	x	x
S=C(NCc1ccccn1)Nc1ccc(Br)cc1Cl	n	n	n	-6.35	n	n	37.8%	n
CC1(C)c2cc(Cl)ccc2-n2c1cc(O)c(-c1ccccc1)c2=O	n	n	n	-6.04	n	n	44.3%	n
CC(=C\c1ccccc1)/C=C1/SC(=S)N(CCC(=O)O)C1=O	n	n	n	n	n	n	x	x
COc1ccc(Cl)cc1NC(=O)C1CCCN(c2ncnc3c2nc2n3CCCCC2)C1 (configuration not stated)	n	n	n	-5.2	n	n	57%	n
CC(=O)c1c(C)[nH]c(C(=O)Nc2ccc(Cl)c(S(=O)(=O)N(C)C)c2)c1C	n	n	n	n	n	n	x	x
CC(C)(C)c1nnc2sc(SCC(=O)N3CCCCC3)nn2c1=O	n	x	x	x	n	n	x	x
Cc1ccc(-c2n[nH]c(=O)c3ccccc23)cc1S(=O)(=O)NCC1CCCO1 (configuration not stated)	n	n	n	n	n	n	x	x
Cc1ccc(S(=O)(=O)N2CCCC2C(=O)N2CCCCCC2)cc1 (configuration not stated)	n	n	n	n	n	n	x	x
CCOC(=O)CC(NC(=O)CCS(=O)(=O)c1ccc2c(c1)n(C)c(=O)c(=O)n2C)c1ccc(C)cc1 (configuration not stated)	n	n	n	n	n	n	x	x
CC1CCCN(C(=O)COC(=O)Cc2c(F)cccc2Cl)C1 (configuration not stated)	n	n	n	n	n	n	x	x
O=C(Nc1cccc(S(=O)(=O)NC2=NCCC2)c1)c1cc(Cl)ccc1[N+](=O)[O-]	n	n	n	-6.8	n	n	21%	n
CCOC(=O)[C@@H]1[C@H]2COc3cc(OC)ccc3[C@@H]2N2C(=O)N(c3cccc(Cl)c3)C(=O)[C@@]12C	n	n	n	n	n	n	x	x
COc1ccc(OCCSc2nnnn2C2CCCCC2)cc1	n	n	n	-11.5	n	n	n	n
COc1ccc(N2CCN(CC(=O)Nc3c(C)cc(C)cc3C)CC2)cc1	n	n	n	-6.08	n	x	52.8%	n
SMILES	IDE act	CHT PAM	TMEM16A inh	CHT block	IDE inh	ANO1 activ	CHT inh conf	HEK293 CHT ctr
Cc1ccc(-c2nnc(OCC3CCCO3)c3ccccc23)cc1 (configuration not stated)	n	n	n	-5.5	n	n	45%	n
C/C(=N\NC1=NCCN1)c1ccc(Cl)cc1	n	n	n	-6.67	n	n	52.5%	n
CC(C)(C)c1ccc(-c2nnc(N)s2)cc1	n	n	n	-6.02	n	n	n	n
O=C1C(Cl)=C(NS(=O)(=O)c2ccc([N+](=O)[O-])cc2)C(=O)c2ccccc21	n	n	n	-5.8	n	n	49%	2.3
O=C(Nc1ccccc1)N1CCCN(c2ccc(C(F)(F)F)cn2)CC1	n	n	n	n	n	n	x	x
Oc1ccc(Oc2ncc(Cl)cc2Cl)cc1	n	n	n	-5.4	n	n	59.2%	n
CC1CCCCC1NC(=O)c1ccc(S(=O)(=O)NCC2CCCO2)cc1 (configuration not stated)	n	n	n	-11.9	n	n	11.1%	n
CCCCn1c(N)c(N(CCC(C)C)C(=O)CSc2nc3ccccc3n2C)c(=O)[nH]c1=O	n	x	x	x	x	n	x	x
O=C(CSc1ccccc1)Nc1ccc(N2CCOCC2)c(F)c1	n	n	n	n	n	n	x	x
COc1ccccc1CNS(=O)(=O)c1ccc(-n2cnnn2)c(OC)c1	n	n	n	n	n	n	x	x
CCCCCCNC(=O)c1cccc(-c2ccc(C)c3ccccc23)n1	n	n	n	-12	n	n	n	n
Cc1ccc(CNC(=O)C2CCC(=O)N(CC3CCCCC3)C2)o1 (configuration not stated)	n	n	n	n	n	n	x	x
CC1CCC(NC(=O)c2ccc(COc3ccccc3)o2)CC1 (configuration not stated)	n	n	n	n	n	n	x	x
O=C(CSc1nnc2ccccn12)NNC(=O)c1cccc(Cl)c1	n	x	x	x	n	n	x	x
O=C(Nc1ccc(Cl)cn1)C1CCCN(c2ncnc3c2nc2n3CCCCC2)C1 (configuration not stated)	n	n	n	-6	n	n	32%	n
COc1ccc(NC(=O)CSc2nnc(-c3ccco3)c(-c3ccco3)n2)cc1OC	n	n	n	n	n	n	x	x
COc1ccc(NS(=O)(=O)c2cccc(C(=O)NCC(c3ccco3)N3CCCCC3)c2)cc1 (configuration not stated)	n	n	n	-11	n	n	0.3%	n
CN1CCC(N(C)C(=S)NCCc2ccccc2)CC1	n	n	n	-7.3	n	n	n	n
CSc1n[nH]c(-c2sccc2OCc2ccc(C)cc2)n1	n	n	n	n	n	n	x	x
CN(C(=O)COC(=O)CNC(=O)c1sc2ccccc2c1Cl)C1CCS(=O)(=O)C1 (configuration not stated)	n	x	x	x	n	n	x	x
CC(C)C(=O)Nc1cccc(NC(=O)c2ccc(Cl)cc2Cl)c1	n	n	n	-9.43	n	n	42.9%	n
COc1ccccc1C(=O)Nc1ccc(OCC(=O)N2CC(C)OC(C)C2)cc1 (configuration not stated)	n	x	x	x	n	n	x	x

Screening results: PubChem BioAssay, several laboratories
